# ± gives the standard deviation of the averaged measurements.
# Tests used:
# DLD1 [1] = assay: cell viability (CellTiter-Glo) relative to plate median (fraction of plate median); higher = more viable cells; conditions: 5 µM; treatment time 24 h; reporter: 7TFP
# In short: (§1)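 Values are well luminescence normalised to the plate median, from either a firefly luciferase or a CellTiterGlo readout on parallel plates. The cells, colorectal cancer lines stably transduced with lentiviral 7TFP or TCF4/Wnt firefly luciferase reporters, were treated with library compounds at a final 5 µM for 24 h. The mean of two independent replicates is listed.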
# HCT116 = assay: as above; conditions: 5 µM; treatment time 24 h; reporter: TCF4/Wnt
# In short: as §1
# SW480 [2] = assay: as above; conditions: 5 µM; treatment time 24 h; reporter: 7TFP
# In short: as §1
# DLD1 [3] = assay: TCF/Wnt firefly luciferase reporter signal relative to plate median (fraction of plate median); higher = higher Wnt reporter signal; conditions: 5 µM; treatment time 24 h; reporter: 7TFP
# In short: as §1
# SW480 [4] = assay: as above; conditions: 5 µM; treatment time 24 h; reporter: 7TFP
# In short: as §1
smiles,measurement,setting,value
CC(C)CCCC(C)N (stereo not given),cell viability,DLD1 [1],0.99 ± 0.012
same,cell viability,HCT116,0.929 ± 0.031
same,cell viability,SW480 [2],0.9345 ± 0.0092
same,TCF/Wnt firefly luciferase reporter signal,DLD1 [3],0.875 ± 0.03
same,TCF/Wnt firefly luciferase reporter signal,SW480 [4],0.9465 ± 0.0078
CCc1cnn2c(NCc3ccc[n+]([O-])c3)cc(N3CCCC[C@H]3CCO)nc12 [Dinaciclib],cell viability,DLD1 [1],0.99 ± 0.042
same,cell viability,HCT116,0.779 ± 0.069
same,cell viability,SW480 [2],1.32 ± 0.12
same,TCF/Wnt firefly luciferase reporter signal,DLD1 [3],0.57 ± 0.12
same,TCF/Wnt firefly luciferase reporter signal,SW480 [4],0.789 ± 0.035
C[C@@H]1C/C=C2\SC[C@@H](NC(=O)c3coc(n3)C[C@H](O)C[C@H](O)/C=C/C=C/CNC2=O)C(=O)O1 [Griseoviridin],cell viability,DLD1 [1],0.995 ± 0.021
same,cell viability,HCT116,1.04 ± 0.05
same,cell viability,SW480 [2],1.01 ± 0.021
same,TCF/Wnt firefly luciferase reporter signal,DLD1 [3],0.873 ± 0.12
same,TCF/Wnt firefly luciferase reporter signal,SW480 [4],0.957 ± 0.034
CC(C)CCC[C@@H](C)[C@H]1CC[C@H]2[C@@H]3CC=C4C[C@@H](O)CC[C@]4(C)[C@H]3CC[C@]12C,cell viability,DLD1 [1],1.03 ± 0.067
same,cell viability,HCT116,1 ± 0.11
same,cell viability,SW480 [2],1.015 ± 0.0071
same,TCF/Wnt firefly luciferase reporter signal,DLD1 [3],1.05 ± 0.081
same,TCF/Wnt firefly luciferase reporter signal,SW480 [4],1.04 ± 0.042
CN1CCCC(n2nc(Cc3ccc(Cl)cc3)c3ccccc3c2=O)CC1 (stereo not given),cell viability,DLD1 [1],1.01 ± 0.021
same,cell viability,HCT116,1.015 ± 0.0071
same,cell viability,SW480 [2],1.045 ± 0.0071
same,TCF/Wnt firefly luciferase reporter signal,DLD1 [3],1.17 ± 0.17
same,TCF/Wnt firefly luciferase reporter signal,SW480 [4],1.06 ± 0.057
CS(=O)(=O)CCCCN=C=S,cell viability,DLD1 [1],0.722 ± 0.18
same,cell viability,HCT116,0.8885 ± 0.00071
same,cell viability,SW480 [2],0.83 ± 0.03
same,TCF/Wnt firefly luciferase reporter signal,DLD1 [3],0.83 ± 0.067
same,TCF/Wnt firefly luciferase reporter signal,SW480 [4],0.867 ± 0.12
CN1[C@@H]2CC[C@H]1C[C@@H](OC(c1ccccc1)c1ccccc1)C2,cell viability,DLD1 [1],1.03 ± 0.014
same,cell viability,HCT116,1.12 ± 0.014
same,cell viability,SW480 [2],1.05 ± 0.05
same,TCF/Wnt firefly luciferase reporter signal,DLD1 [3],0.929 ± 0.16
same,TCF/Wnt firefly luciferase reporter signal,SW480 [4],0.982 ± 0.12
NC(=O)NO,cell viability,DLD1 [1],1.06 ± 0.09
same,cell viability,HCT116,1.05 ± 0.042
same,cell viability,SW480 [2],1.09 ± 0.028
same,TCF/Wnt firefly luciferase reporter signal,DLD1 [3],1.03 ± 0.11
same,TCF/Wnt firefly luciferase reporter signal,SW480 [4],1.03 ± 0.12
O=C(CNC(=O)c1ccc(Cl)cc1)NO,cell viability,DLD1 [1],0.978 ± 0.025
same,cell viability,HCT116,1 ± 0.041
same,cell viability,SW480 [2],0.931 ± 0.026
same,TCF/Wnt firefly luciferase reporter signal,DLD1 [3],1.03 ± 0.048
same,TCF/Wnt firefly luciferase reporter signal,SW480 [4],1.13 ± 0.028
CCNC(=O)CC[C@H](N)C(=O)O,cell viability,DLD1 [1],1.01 ± 0.021
same,cell viability,HCT116,1.03 ± 0.06
same,cell viability,SW480 [2],0.998 ± 0.018
same,TCF/Wnt firefly luciferase reporter signal,DLD1 [3],1.13 ± 0.11
same,TCF/Wnt firefly luciferase reporter signal,SW480 [4],1.05 ± 0.014
COc1c(O)cccc1O,cell viability,DLD1 [1],0.99 ± 0.042
same,cell viability,HCT116,0.962 ± 0.17
same,cell viability,SW480 [2],1.01
same,TCF/Wnt firefly luciferase reporter signal,DLD1 [3],1.16 ± 0.05
same,TCF/Wnt firefly luciferase reporter signal,SW480 [4],1.06 ± 0.021
CC(=O)OC1CCC2(C)C3=C(CC[C@H]2C1(C)C)[C@@]1(C)CC[C@@H]([C@@H](C)CCC=C(C)C)[C@]1(C)CC3 (stereo not given in full),cell viability,DLD1 [1],1.04 ± 0.097
same,cell viability,HCT116,1 ± 0.064
same,cell viability,SW480 [2],0.961 ± 0.0014
same,TCF/Wnt firefly luciferase reporter signal,DLD1 [3],1.06 ± 0.17
same,TCF/Wnt firefly luciferase reporter signal,SW480 [4],1.11 ± 0.014
"CC(=O)c1oc2c(C)c3oc(=O)cc(C)c3cc2c1C [2-Acetyl-3,5,9-trimethylfuro[3,2-g]-chromen-7-one (VFT-04)]",cell viability,DLD1 [1],1.02 ± 0.11
same,cell viability,HCT116,0.96 ± 0.05
same,cell viability,SW480 [2],1.085 ± 0.0071
same,TCF/Wnt firefly luciferase reporter signal,DLD1 [3],1.16 ± 0.028
same,TCF/Wnt firefly luciferase reporter signal,SW480 [4],1.12 ± 0.078
Cc1cc(O)cc(O)c1C(=O)O,cell viability,DLD1 [1],1.03 ± 0.035
same,cell viability,HCT116,1.07 ± 0.1
same,cell viability,SW480 [2],1.03 ± 0.014
same,TCF/Wnt firefly luciferase reporter signal,DLD1 [3],1 ± 0.05
same,TCF/Wnt firefly luciferase reporter signal,SW480 [4],0.925 ± 0.039
COc1ccc(/C=C/C(=O)c2cc(O)ccc2O)cc1,cell viability,DLD1 [1],0.979 ± 0.044
same,cell viability,HCT116,0.959 ± 0.073
same,cell viability,SW480 [2],0.98 ± 0.029
same,TCF/Wnt firefly luciferase reporter signal,DLD1 [3],1.18 ± 0.014
same,TCF/Wnt firefly luciferase reporter signal,SW480 [4],1.05 ± 0.17
CC(=O)O[C@@H]1C[C@H]2C(C)(C)[C@@H](O)CC[C@]2(C)[C@H]2CC[C@@]3(C)[C@H](c4ccoc4)OC(=O)[C@H]4O[C@]43[C@@]21C [beta-DIHYDROGEDUNOL],cell viability,DLD1 [1],0.978 ± 0.028
same,cell viability,HCT116,1.08 ± 0.078
same,cell viability,SW480 [2],0.984 ± 0.021
same,TCF/Wnt firefly luciferase reporter signal,DLD1 [3],1.02 ± 0.035
same,TCF/Wnt firefly luciferase reporter signal,SW480 [4],1.12 ± 0.085
CN1CCCN=C1/C=C/c1cccs1,cell viability,DLD1 [1],0.984 ± 0.022
same,cell viability,HCT116,0.903 ± 0.093
same,cell viability,SW480 [2],1.05
same,TCF/Wnt firefly luciferase reporter signal,DLD1 [3],1.135 ± 0.0071
same,TCF/Wnt firefly luciferase reporter signal,SW480 [4],0.994 ± 0.037
O=c1c(-c2ccccc2)coc2cc(O)cc(O)c12,cell viability,DLD1 [1],0.94 ± 0.11
same,cell viability,HCT116,0.883 ± 0.027
same,cell viability,SW480 [2],0.993 ± 0.053
same,TCF/Wnt firefly luciferase reporter signal,DLD1 [3],0.926 ± 0.097
same,TCF/Wnt firefly luciferase reporter signal,SW480 [4],1.04 ± 0.18

# From the supplement of paper PMC6522484
